Holding throughout (assay): NCI-60 one-dose screen, 48 h (100 = growth as untreated, 0 = no growth, -100 = all killed)
Details in all cases: 10 µM

The subject of test [1] is NCI-H23 lung.
Test [2] deals with NCI-H226 lung.
Test [3] concerns NCI-H522 lung.
Test [4] relates to A549/ATCC NSCLC.
For test [5], the system named is 786-0 renal.
Test [6] concerns COLO 205 colon.
The subject of test [7] is NCI-H460 lung.
The subject of test [8] is NCI-H322M lung.
In test [9] the test system is HOP-92 NSCLC.

Compounds without any hit were thinned out: in the full panel of roughly 83,000, 20% have a hit.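 Single-concentration screen, 48 h exposure, 96-well plates. Endpoint: percent growth. Below 10 = active.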 Unmarked numbers belong to inactive results. Calls of active or inactive are those of the source.

For the compound `CN1CCc2c(sc3nc4n(-c5ccc(Cl)cc5)c(=O)[nH]n4c(=O)c23)C1`, the growth in test [1] was 97.4%; in test [2] it was 94.7%; in [3] it was 77.9%; in [4] it was 74.7%; in test [5], 84.8%; in [6], 108%.
`O=C(Nc1ccccc1)Nc1ncnc2c1ncn2-c1ccccc1`: the growth in test [1] is 90.9%; in test [2], 59.1%; in test [7] it was 7.9% (active); in test [4] it was 44.5%; in test [5] it was 12.1%; in test [6], 86.1%.
Regarding `CCOC(=O)c1sc2ncnc(Nc3ccc(NC(=O)Nc4ccc(Cl)cc4)cc3)c2c1C`, the growth is 52.2% in test [1]; 87.3% in test [2]; 41.1% in test [7]; 54.1% in [3]; 54.5% in test [4]; 52.3% in [5]. The growth in test [6] was 53%.
On to `CCCN1CN2C(=O)N3CN(CCC)CN4C(=S)N(C1)C2C34` (stereo unspecified), for which the growth in test [1] was 100%; in [8] it was 87.6%; in [7] it was 112%; in [9] it was 101%; in test [3] it was 91.7%; in [4], 102%. Further, the growth in test [5] was 93.2%; in [6], 114%.
Take `CCOC(=O)CSc1nc(-c2cc(OC)ccc2OC)cc(-c2ccc(OC)cc2)c1C#N`: the growth in test [1] is 87%; in test [2] it was 86.4%; in test [7], 66.6%; in test [3] it was 55.8%; in test [4], 61.6%; in test [5], 71.9%. In addition, the growth in test [6] is 101%.
On to `CC(C)[N+]1(C)C2CC[C@@H]1CC(OC(=O)C(CO)c1ccccc1)C2` (stereo partly specified), for which the growth was 92% in test [1]; 103% in [2]; 108% in [7]; 92.3% in test [4]; 103% in test [5]; 113% in test [6].
As to `c1cnc2[nH]cc(-c3nc(-c4ccsc4)cs3)c2c1`, the growth is 80.2% in [1]; 74.4% in test [2]; 109% in test [7]; 79.4% in [3]; 84.7% in test [4]; 107% in [5]. For the same compound, the growth in test [6] is 117%.
With `N#Cc1c(-c2ccc(Cl)cc2)cc(-c2cc(O)ccc2O)nc1N`, the growth in test [1] was 11.2%; in test [2], 94.8%; in [7], 5.46% (active); in test [3] it was -8.49% (active); in [4] it was 40%; in test [5], -4.38% (active). Also, in test [6], the growth is 97.5%.
In the case of `Nc1ccc(-c2cccs2)cc1NC(=O)c1ccc(CCCC(=O)Nc2ccc(C3CC3N)cc2)cc1` (stereo unspecified), the growth in test [1] is 86.3%; in test [2], 108%; in test [7], 38%; in [3], 53.6%; in test [4] it was 72.1%; in test [5], -48% (active). The growth in test [6] is 73.9%.
As for `COc1cc(/C=C2\CCCC3C2=Nc2ccccc2NC3c2cc(OC)c(OC)c(OC)c2)cc(OC)c1OC` (stereo unspecified), the growth in test [1] was 8.47% (active); in [2], -38.4% (active); in test [7] it was -12.2% (active); in test [3], -6.47% (active); in [4], 5.87% (active); in [5], 1.85% (active). Moreover, the growth in test [6] is 0.19% (active).
As for `CN1C(C(=O)Nc2ccccn2)=C(O)c2sc(Cl)cc2S1(=O)=O`, the growth in test [1] is 99.6%; in test [2] it was 106%; in test [7], 99.9%; in [4], 99.9%; in test [5], 104%; in test [6] it was 105%.
Take `Nc1cc(-c2ccc(Cl)cc2)nn1-c1nc2ccccc2nc1Cc1ccccc1`: the growth in [1] is 81.5%; in [2] it was 84.3%; in [3], 85.7%; in test [4], 78%; in test [5], 89.5%; in [6], 109%.
For the compound `O=C1c2c(c3c4ccccc4n(CCCCCCN4CCOCC4)c3c3[nH]c4ccccc4c23)C(=O)N1O`, the growth in test [1] is 81.5%; in test [2], 66.7%; in test [7] it was 72.2%; in test [3], 67.3%; in test [4] it was 81.1%; in test [5], 5.72% (active). Also, the growth in test [6] was 36%.
On to `COc1cc2c3c(n(C4CCNCC4)c(=O)c2cc1OC)-c1cc2c(cc1C3=O)OCO2`, for which the growth in test [1] was -59.4% (active); in [2] it was -43.8% (active); in [7], -66.2% (active); in test [4], -53.7% (active); in test [5], -60% (active); in test [6] it was -83% (active).
With `Cc1c2c[n+](C(C)C)ccc2c(C)c2c1[nH]c1ccccc12`, the growth in test [1] was 6.42% (active); in [2], 27.4%; in [7], 4.39% (active); in test [3], 2.71% (active); in [4], 20.4%; in test [5], 27.7%. In addition, in [6], the growth was -6.61% (active).
As for `Nc1nc(-c2cccnc2)nc2c1sc(=S)n2-c1ccccc1`, the growth in test [1] is 103%; in [2], 95.8%; in test [7] it was 97.2%; in test [3], 83.4%; in [4] it was 76.2%; in test [5] it was 98.7%. In addition, the growth in [6] was 108%.
As for `Cc1ccccc1N1C(=O)c2cc(S(N)(=O)=O)c(Cl)cc2NC1C` (stereo unspecified), the growth in test [1] is 101%; in test [2], 112%; in [7] it was 111%; in test [4], 100%; in [5] it was 99.6%; in test [6], 118%.
On to `COc1cc2c3c(n([C@H]4CCOC4)c(=O)c2cc1OC)-c1cc2c(cc1C3=O)OCO2`, for which the growth in test [1] is 17.4%; in test [2], 20.8%; in [7], 3.66% (active); in [3] it was 15.8%; in [4] it was 32.5%; in test [5], 10.6%. Further, the growth in test [6] is 35.8%.
For the compound `Fc1ccc2[nH]cc(-c3nc(-c4ccsc4)cs3)c2c1`, the growth was 83.6% in test [1]; 78.5% in test [2]; 121% in [7]; 79.2% in [3]; 80% in test [4]; 109% in test [5]. For the same compound, the growth in test [6] is 101%.
For `Cc1ccc(C(=O)C2C(=O)C3CCC2C3)cc1` (stereo unspecified), the growth in test [1] is 94.4%; in test [2], 99.2%; in [9], 98%; in [3], 101%; in [4], 102%; in test [5] it was 104%. In addition, the growth in [6] was 100%.
As to `CN(C)CCCN1c2ccccc2CCc2ccc(Cl)cc21`, the growth in test [1] was 71.2%; in test [2], 85.7%; in [7], 79.4%; in test [4], 72.4%; in test [5], 71.3%; in test [6], -11.9% (active).
Consider `C[C@@H](O)[C@H]1C(=O)N2C(C(=O)O)=C(SC3CN[C@H](C(=O)N(C)C)C3)[C@H](C)[C@H]12` (stereo partly specified), for which the growth in test [1] was 97.2%; in [2] it was 99.2%; in test [7] it was 102%; in test [4] it was 96.6%; in [5], 103%; in test [6] it was 113%.

The values are drawn from PubChem BioAssay (NCI).
